# In PubChem BioAssay (Tox21):
# Results filed as inconclusive are left out. Active and inactive are the calls of the source. The call rests on the fitted dose curve. Square brackets hold non-standard residues; d marks the D form. Peptide text beside a SMILES is read from it. pGlu = O=C1CC[C@@H](C(=O)O)N1
# Molecular target: Muscarinic acetylcholine receptor M1 (Homo sapiens) (UniProt P11229)
# Assay: Cholinergic receptor muscarinic 1 (CHRM1) small molecule antagonists, cell-based qHTS assay (AID 1963588); further: nearly all actives have a fitted effect of over 40% in size
# Conditions: CHRM1-CHO antagonist mode, calcium flux fluorescence; series mostly up to 61.5 µM; activity, negative = inhibition: at the top concentration
# Text: National Center for Advancing Translational Sciences [NCATS]
# Division of Preclinical Innovation [DPI]
# U.S. Environmental Protection Agency [EPA]
# National Institutes of Environmental Health Sciences [NIEHS]
# National Toxicology Program [NTP]
# U.S. Food and Drug Administration [FDA]
# The CHRM1 is a muscarinic receptor. This receptor plays a crucial role in learning and memory processes and has long been identified as a promising therapeutic target for the improvement of cognitive decline in Alzheimer's disease (AD). The CHRM1-CHO cell line stably expressing human muscarinic acetylcholine receptor M1 (CHRM1) can be used for screening agonists and antagonists of interactions between CHRM1 and its ligands. The CHRM1-CHO Calcium Flux Assay is a homogeneous fluorescence-based assay for detecting the intracellular calcium level using FDSS kinetic plate reader system.
# Tox21 Assay Protocol Summary:
# CHRM1-CHO cells were dispensed at 1000 cells/3uL/well in 1536-well black-clear bottom plates using a Multidrop Dispenser. After the assay plates were incubated at a 37 C/5% CO2 incubator for 18 h, 3 uL of Dye Loading Buffer was transferred to the assay plate by a Flying Reagent Dispenser. The assay plates were incubated at 37 C for 1h. For antagonist mode, 23 nL of compounds dissolved in DMSO, positive controls or DMSO only was transferred to the assay plate by a pin tool. After 5 min incubation at room temperature, 1.5 uL of acetylcholine at 50nM was added to each well. The fluorescence intensity in the plates was measured using FDSS 7000EX kinetic plate reader for 3 min at 1 sec intervals. Each test compound was measured at 15 concentrations in three independent runs.
# On the % scale 0 is the no-effect control and ±100 the full control effect; potency means the concentration at half of the fitted maximal effect.
# Muscarinic acetylcholine receptor M1 (Homo sapiens), sequence (P11229 whole entry, looked up): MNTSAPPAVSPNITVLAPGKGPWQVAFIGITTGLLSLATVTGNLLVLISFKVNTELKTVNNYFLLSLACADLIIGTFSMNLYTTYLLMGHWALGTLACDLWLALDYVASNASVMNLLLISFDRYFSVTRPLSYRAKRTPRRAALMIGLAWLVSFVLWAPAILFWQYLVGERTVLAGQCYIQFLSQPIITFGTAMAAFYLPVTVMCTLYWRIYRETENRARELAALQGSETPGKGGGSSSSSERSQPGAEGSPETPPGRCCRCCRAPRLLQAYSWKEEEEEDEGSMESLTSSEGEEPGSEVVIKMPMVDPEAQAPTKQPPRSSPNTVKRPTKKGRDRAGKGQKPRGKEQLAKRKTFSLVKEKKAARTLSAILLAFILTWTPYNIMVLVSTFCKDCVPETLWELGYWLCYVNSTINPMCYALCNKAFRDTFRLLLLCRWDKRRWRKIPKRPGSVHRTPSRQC
Compound,"activity, negative = inhibition",Potency
CCOP(=S)(S)OCC,0.531% (inactive),
CC(C)(C)OO,13.2% (inactive),
ClC(Br)Br,-6.16% (inactive),
CCNC(=O)[C@@H]1CCCN1C(=O)[C@H](CCCN=C(N)N)NC(=O)[C@H](CC(C)C)NC(=O)CNC(=O)[C@H](Cc1ccc(O)cc1)NC(=O)[C@H](CO)NC(=O)[C@H](Cc1c[nH]c2ccccc12)NC(=O)[C@H](Cc1cnc[nH]1)NC(=O)[C@@H]1CCC(=O)N1 ([pGlu]HWSYGLRP-NHEt),16.5% [at 28.3 µM] (inactive),
Cl/C=C\Cl,12% (inactive),
C=CC(=O)NCNC(=O)C=C,3.47% (inactive),
N#CSCc1ccccc1,-12.1% (inactive),
C/C=C/C=O,0.596% (inactive),
CC(Cc1ccccc1)NCCCCl (stereo not given),-3.46% [at 28.3 µM] (inactive),
c1csc(-c2ccc(-c3cccs3)s2)c1,-59.4% (inactive),
C[As+](C)(C)CC(=O)[O-],11.4% (inactive),
CCC#N,13.7% (inactive),
CO/N=C(/C1=NOCCO1)c1ccccc1Oc1ncnc(Oc2ccccc2Cl)c1F,-12.2% (inactive),
CNC(C)Cc1ccc2c(c1)OCO2 (stereo not given),-11.4% (inactive),
COc1ccc2c(C(=O)c3ccc(Cl)cc3)c(C)n(CC(=O)O)c2c1,-16.9% [at 28.3 µM] (inactive),
C=C(C)[C@H]1CN[C@H](C(=O)O)[C@H]1CC(=O)O,16.5% [at 28.3 µM] (inactive),
CSCC[C@H](NC(=O)[C@H](Cc1c[nH]c2ccccc12)NC(=O)CCNC(=O)OC(C)(C)C)C(=O)N[C@@H](CC(=O)O)C(=O)N[C@@H](Cc1ccccc1)C(N)=O,0.768% [at 28.3 µM] (inactive),
[Cl-].[Cl-].[Sn+2],7.5% (inactive),
Cc1cccc(C)c1NC1=NCCCS1,-12.3% [at 28.3 µM] (inactive),
O=[N+]([O-])c1ccc(F)c([N+](=O)[O-])c1,4.12% (inactive),

Compound,"activity, negative = inhibition",Potency
COc1cc(CC(C)N)c(OC)cc1Br (stereo not given),,17.3 µM (active)
O=c1oc2ccccc2c(O)c1C1CCCc2ccccc21 (stereo not given),-3.27% (inactive),
Cc1ccc(-c2c(Cl)nc(C#N)n2S(=O)(=O)N(C)C)cc1,7.68% (inactive),
C#CC(C)(C)O,45% (inactive),
CCC(C)(C)c1cc(-n2nc3ccccc3n2)c(O)c(C(C)(C)CC)c1,,0.0956 µM (active)
ClC1=C(Cl)[C@]2(Cl)[C@H]3[C@H]([C@@H]4C=C[C@H]3C4)[C@@]1(Cl)C2(Cl)Cl,,inactive
O=c1c(C2CC(c3ccc(-c4ccc(Br)cc4)cc3)Cc3ccccc32)c(O)sc2ccccc12 (stereo not given),11% [at 28.3 µM] (inactive),
O=C(Nc1ccccc1)c1ccccc1I,16.8% (inactive),
O=C(O)CCCCCCNC1c2ccccc2CCc2ccccc21,-15.7% [at 28.3 µM] (inactive),
CC(CCc1ccccc1)NC(C)C(O)c1ccc(O)cc1 (stereo not given),-13.2% [at 28.3 µM] (inactive),
COc1cccc(C(=O)NN(C(=O)c2cc(C)cc(C)c2)C(C)(C)C)c1C,,14.9 µM (active)
CCOP(=S)(OCC)Oc1ncn(-c2ccccc2)n1,-4.99% (inactive),
ClCCCN1CCN(c2cccc(Cl)c2)CC1,17.1% [at 28.3 µM] (inactive),
ClC1=C(Cl)[C@]2(Cl)[C@H]3[C@H]([C@H]4C=C[C@H]3C4)[C@@]1(Cl)C2(Cl)Cl,9.5% (inactive),
c1ccc2c(c1)Sc1ccccc1N2CC1CN2CCC1CC2 (stereo not given),9.87% [at 28.3 µM] (inactive),
CCCCNP(N)(N)=S,4.16% (inactive),
CC(=O)[O-].[Tl+],15.5% (inactive),
COCC(C)N(C(=O)CCl)c1c(C)csc1C (stereo not given),29.4% (inactive),
O=[Se]=O,-7.8% [at 28.3 µM] (inactive),
Cc1ncc(C[n+]2csc(CCO)c2C)c(N)n1,0.248% (inactive),
